Source: PubChem BioAssay AID1671202 (University of Kansas High Throughput Screening Laboratory, 2021)
Values joined by “and” are separate entries in the source; they are usually repeats but may differ in a detail not shown here. Equal entries are not always repeated. Out of some 190,000 compounds screened, about 6,900 (3.6%) were called active. Shown is part of a subset that was picked to be rich in actives. A number with no mark means an inactive call. Rule as the data show it: active = inhibition above about 50%; inactive = the rest.

These compounds were tested against Huntingtin (Homo sapiens) (UniProt P42858) (assay: mutant huntingtin-calmodulin interaction inhibitors – biochemical, AlphaScreen, primary screen (AID 1671202;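 also: 0% = both proteins with DMSO and 100% = one protein alone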)). Conditions: AlphaScreen His-mHTT/GST-CaM binding, luminescence; at 15 µM, active compounds read high.
Sequence of Huntingtin (Homo sapiens) (P42858 whole entry, looked up, stated change not applied): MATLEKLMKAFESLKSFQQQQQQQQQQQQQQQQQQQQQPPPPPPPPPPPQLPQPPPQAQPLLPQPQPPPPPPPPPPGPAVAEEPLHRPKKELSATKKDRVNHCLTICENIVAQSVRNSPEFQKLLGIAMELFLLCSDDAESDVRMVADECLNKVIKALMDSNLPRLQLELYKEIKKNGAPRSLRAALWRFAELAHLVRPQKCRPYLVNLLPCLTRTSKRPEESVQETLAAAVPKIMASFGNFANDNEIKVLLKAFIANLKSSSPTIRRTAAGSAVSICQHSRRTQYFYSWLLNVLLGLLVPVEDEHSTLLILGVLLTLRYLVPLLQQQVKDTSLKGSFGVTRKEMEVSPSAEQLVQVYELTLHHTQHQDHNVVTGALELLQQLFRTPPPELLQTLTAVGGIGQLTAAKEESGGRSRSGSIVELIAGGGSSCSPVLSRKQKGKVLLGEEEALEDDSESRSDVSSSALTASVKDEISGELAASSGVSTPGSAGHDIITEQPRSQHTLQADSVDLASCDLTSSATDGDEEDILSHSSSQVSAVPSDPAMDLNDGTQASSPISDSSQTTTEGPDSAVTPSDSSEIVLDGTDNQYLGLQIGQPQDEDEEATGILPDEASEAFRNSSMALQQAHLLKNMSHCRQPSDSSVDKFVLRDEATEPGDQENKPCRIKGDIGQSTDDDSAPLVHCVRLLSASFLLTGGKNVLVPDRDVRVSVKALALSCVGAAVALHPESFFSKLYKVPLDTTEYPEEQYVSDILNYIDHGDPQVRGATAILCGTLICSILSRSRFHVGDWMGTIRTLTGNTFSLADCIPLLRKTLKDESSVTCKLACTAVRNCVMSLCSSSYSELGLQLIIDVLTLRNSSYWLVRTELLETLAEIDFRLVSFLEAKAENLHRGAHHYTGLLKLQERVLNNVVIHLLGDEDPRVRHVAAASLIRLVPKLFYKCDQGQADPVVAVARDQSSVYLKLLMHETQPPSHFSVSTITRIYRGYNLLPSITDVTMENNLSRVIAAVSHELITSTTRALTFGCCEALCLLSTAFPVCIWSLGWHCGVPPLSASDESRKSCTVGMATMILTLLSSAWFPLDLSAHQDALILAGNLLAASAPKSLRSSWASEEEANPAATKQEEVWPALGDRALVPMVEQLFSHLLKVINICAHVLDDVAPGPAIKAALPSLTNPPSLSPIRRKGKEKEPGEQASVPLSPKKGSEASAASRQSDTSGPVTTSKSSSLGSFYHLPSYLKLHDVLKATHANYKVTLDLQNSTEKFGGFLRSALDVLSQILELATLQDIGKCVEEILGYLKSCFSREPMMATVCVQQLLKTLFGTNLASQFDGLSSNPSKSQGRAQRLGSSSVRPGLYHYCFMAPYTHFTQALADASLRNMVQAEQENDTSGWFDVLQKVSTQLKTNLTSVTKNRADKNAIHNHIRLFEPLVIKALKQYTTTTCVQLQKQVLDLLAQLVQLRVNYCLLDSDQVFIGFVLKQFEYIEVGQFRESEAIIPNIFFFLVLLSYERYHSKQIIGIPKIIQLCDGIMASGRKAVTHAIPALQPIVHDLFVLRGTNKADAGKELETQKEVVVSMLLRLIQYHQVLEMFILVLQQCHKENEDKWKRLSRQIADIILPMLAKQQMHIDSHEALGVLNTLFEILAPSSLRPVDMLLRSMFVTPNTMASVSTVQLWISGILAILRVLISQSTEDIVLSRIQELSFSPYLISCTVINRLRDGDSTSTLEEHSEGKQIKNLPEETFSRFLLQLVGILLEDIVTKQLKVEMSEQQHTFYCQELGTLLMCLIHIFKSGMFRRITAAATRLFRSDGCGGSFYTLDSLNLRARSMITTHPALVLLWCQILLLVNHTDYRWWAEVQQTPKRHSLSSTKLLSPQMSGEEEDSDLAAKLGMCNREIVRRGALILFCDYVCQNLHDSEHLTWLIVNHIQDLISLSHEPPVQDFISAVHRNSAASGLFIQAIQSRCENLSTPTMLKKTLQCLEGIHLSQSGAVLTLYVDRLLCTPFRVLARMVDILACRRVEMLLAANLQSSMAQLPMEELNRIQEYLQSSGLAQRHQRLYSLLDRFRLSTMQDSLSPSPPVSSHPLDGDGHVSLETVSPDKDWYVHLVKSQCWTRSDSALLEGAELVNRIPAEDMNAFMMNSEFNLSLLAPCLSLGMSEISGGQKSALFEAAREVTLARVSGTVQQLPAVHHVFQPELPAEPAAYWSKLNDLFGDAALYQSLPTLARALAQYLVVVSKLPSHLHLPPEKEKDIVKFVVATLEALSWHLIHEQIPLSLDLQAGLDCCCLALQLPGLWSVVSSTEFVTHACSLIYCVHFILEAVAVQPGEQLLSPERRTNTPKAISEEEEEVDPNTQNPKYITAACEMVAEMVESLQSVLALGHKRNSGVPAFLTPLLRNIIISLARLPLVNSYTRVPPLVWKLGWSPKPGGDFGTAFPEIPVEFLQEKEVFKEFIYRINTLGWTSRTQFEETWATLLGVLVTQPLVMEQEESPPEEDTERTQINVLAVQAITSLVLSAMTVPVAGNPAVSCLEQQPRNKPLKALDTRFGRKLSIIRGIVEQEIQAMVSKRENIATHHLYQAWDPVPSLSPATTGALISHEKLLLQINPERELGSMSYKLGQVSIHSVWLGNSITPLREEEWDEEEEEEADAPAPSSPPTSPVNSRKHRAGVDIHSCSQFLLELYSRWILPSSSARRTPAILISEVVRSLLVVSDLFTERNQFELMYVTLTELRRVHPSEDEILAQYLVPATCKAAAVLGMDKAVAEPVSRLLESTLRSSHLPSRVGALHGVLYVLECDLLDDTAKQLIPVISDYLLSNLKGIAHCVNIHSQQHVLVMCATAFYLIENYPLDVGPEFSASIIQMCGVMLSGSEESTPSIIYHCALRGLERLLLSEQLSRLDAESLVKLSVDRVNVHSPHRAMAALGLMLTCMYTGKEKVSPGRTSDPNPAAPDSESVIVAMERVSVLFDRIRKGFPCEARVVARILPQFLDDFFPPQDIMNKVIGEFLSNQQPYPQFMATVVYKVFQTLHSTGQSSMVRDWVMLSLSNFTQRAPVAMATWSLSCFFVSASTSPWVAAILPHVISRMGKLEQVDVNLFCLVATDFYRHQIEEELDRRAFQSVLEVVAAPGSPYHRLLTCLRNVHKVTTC

Structure (SMILES) | inhibition
CCCNC(=O)C1CN(C(=O)c2ccccc2F)CC1c1cccc(F)c1 (stereo unspecified) | -5.9%
Cc1cc(C(=O)NCc2ccc(C)o2)c2cccc(-c3cccs3)c2n1 | -56.5%
Cc1ccccc1OCC(=O)Nc1nnc(C2CC(=O)N(c3ccccc3)C2)o1 (stereo unspecified) | -0.23%
O=c1cc(-c2ccccc2F)oc2ccc(Cl)cc12 | -8.7%
Cc1ccccc1NC(=O)NCc1ccsc1 | -8.6%
CCCCC(=O)Nc1c2c(nn1-c1ccc([N+](=O)[O-])cc1)CS(=O)(=O)C2 | -1%
O=C(Nc1cccc(Cl)c1)C1CCN(c2nccn3nc(-c4ccccc4)cc23)CC1 | 4.34%
Cc1ccc(C(=O)Nc2ccc(-n3cnnn3)c(C)c2)cc1 | -6.6%
COc1cc(OC)c(OC)cc1/C=C1N=C(/C=C/c2ccccc2)OC/1=O | -2%
CC1CC(=O)Nc2c1c(NC(=O)c1ccc3c(c1)OCO3)nn2C (stereo unspecified) | -9.4%
O=C(CCS(=O)(=O)Cc1ccccc1F)NCCCN1CCCCC1 | 1%
COc1ccc(CN2CCN(Cc3cc(OC)c(OC)c(OC)c3)CC2)cc1 | 2.6%
CN1CCN(C(=O)c2cc3c(=O)n(C)ccc3n2C)CC1 | -9.9%
C=CCn1c(-c2ccc(Cl)cc2)csc1=Nc1c(C)n(C)n(-c2ccccc2)c1=O | 66% (active)
N#Cc1sc2nc(-c3cccs3)ccc2c1N | 5% and -18.7%
CC(C)=CC(=O)CC(C)(O)c1ccccc1 (stereo unspecified) | 1.5%
O=C1/C(=C/c2ccc3c(c2)OCO3)CCC/C1=C\c1ccc2c(c1)OCO2 | 58% (active)
O=C(Nc1cccc(Cl)c1)C1CCCN(c2nccnc2Oc2ccccc2)C1 (stereo unspecified) | -9.65%
COc1cc(Nc2ncc3c(n2)CCN(Cc2cc(OC)ccc2OC)C3)cc(OC)c1 | 76.3% (active)
O=C1CSC(c2ccc(F)cc2)N1c1ccc(Br)cc1 (stereo unspecified) | -18%
NC(N)=Nc1nc(-c2ccccc2)c2cc(Cl)ccc2n1 | 100% (active)

Structure (SMILES) | inhibition
CC1CCN(CC(O)COC2CC3CCC2(C)C3(C)C)CC1 (stereo unspecified) | -1.1%
Cc1ccc(C)c(CNC(=O)c2cc3n(n2)CCCN(Cc2ccc(F)cc2)C3=O)c1 | 50.5% (active)
Cc1cccc(-c2cc(C3CCN(S(=O)(=O)c4cccc(C#N)c4)CC3)[nH]n2)c1 | 7.83%
CC(=O)NC1CCN(c2ccccc2C(=O)N(C)C2CCCCC2)CC1 | 11.4%
Oc1ccc2c(c1)OCC1c3cc4c(cc3OC21)OCO4 (stereo unspecified) | 65.8% (active)
Nc1c(C(=O)Nc2ccccc2I)sc2nc(-c3cccs3)ccc12 | -8%
O=C1c2ccccc2-c2onc3c(N4CCCC4)ccc1c23 | 64% (active)
O=C(NCCN1CCOCC1)Nc1cccc(Cl)c1 | -4%
COc1ccc(C2NC(c3ccc(OC)c(OC)c3)C(C)C(=O)C2C)cc1OC (stereo unspecified) | 10%
Cc1ccc(S(=O)(=O)N2CCC(=O)N([C@H](COCc3ccccc3)Cc3ccccc3)CC2)cc1 | -1.2% and -4%
CCOc1ccccc1NC(=O)N1CCC(N2CCN(Cc3ccccc3)C2=O)CC1 | 4.68%
COC(C(=O)Nc1ccc(C(C)=O)cc1)c1ccccc1 (stereo unspecified) | -1.7%
CC(Oc1ccccc1)C(=O)Nc1nc(-c2ccccc2)cs1 (stereo unspecified) | -30%
COc1ccccc1-c1nc(C2CCN(C(=O)C3COc4ccccc4O3)CC2)no1 (stereo unspecified) | 34.9%
COc1cc(SC#N)ccc1N=Cc1c(C)[nH]n(-c2ccc(Br)cc2)c1=O | 2%
C=CCn1c(SC(CCO)C(=O)N2CCCCC2)nc2sc3c(c2c1=O)CCCC3 (stereo unspecified) | 35.2%
CCC(=O)NCc1nc2c(n1CC)CN(S(=O)(=O)Cc1ccc(Cl)cc1)CC2 | 0.5%
N#CC1=C(N)Oc2ccc3ncccc3c2C1c1ccccc1F (stereo unspecified) | 49%
COc1cccc(N2C(=O)C3CCCN3C2c2ccc(F)cc2)c1 (stereo unspecified) | 5.08%
O=C(NCC(c1cccs1)N1CCOCC1)C(=O)Nc1ccon1 (stereo unspecified) | -10.7%
CC(=O)NCc1cnn(-c2ccc(C(=O)Nc3ccccc3)cc2)c1 | -1.5%

Structure (SMILES) | inhibition
O=[N+]([O-])c1ccc(Oc2ccc(Cl)c3cccnc23)c(Cl)c1 | -1%
CC1=C(C(=O)Nc2cccnc2)C(c2ccccn2)n2nc(SCc3ccccc3)nc2N1 (stereo unspecified) | 5%
COc1ccc([C@H]2C[C@@H](n3cc(COC(=O)c4ccccc4)nn3)[C@H](O)CN2C(=O)c2cccs2)cc1 | 23.6%
Cc1oc(C2CCN(S(=O)(=O)c3ccc(F)cc3)CC2)nc1C(=O)N1CCOCC1 | -2.14%
Cc1c(N=C2C=C(C(C)C)C(=O)C(C(C)C)=C2)c(=O)n(-c2ccccc2)n1C | 8%
CCOc1ccccc1/C=C1\N=C(c2ccc([N+](=O)[O-])cc2Cl)OC1=O | -1%
Cc1ccc(F)cc1NS(=O)(=O)c1cccc2cccnc12 | 2%
N#CC1=C2C=CC(O)=CC2OC=C1N (stereo unspecified) | 55.1% (active)
Cc1ccc(N2C(=O)C3C4c5ccccc5C(CO)(c5ccccc54)C3C2=O)cc1[N+](=O)[O-] (stereo unspecified) | 27%
Cc1cc(C)nc(NC(=O)c2cccc(F)c2)c1 | -6.5%
N#Cc1cccc(S(=O)(=O)NCCC2CCN(C(=O)c3ccccc3)CC2)c1 | 34.6%
Cc1nc(-n2cccc2)sc1C(=O)NCc1cc(-c2ccco2)on1 | -1.3%
CCc1ccc(NC(=O)CN2C(=O)C(c3ccccc3)=NC23CCCCC3)cc1 | -7.57%
CSc1ccc(N2CC(c3nnc(NC(=O)Cc4ccccc4C)o3)CC2=O)cc1 (stereo unspecified) | 68.1% (active)
O=C(Cc1nc(-c2ccccn2)n[nH]1)NC1CCCCCC1 | 98% (active)
CCC(=O)N1CCN(c2nc3c(s2)CC(C(=O)Nc2cc(C)ccc2C)CC3)CC1 (stereo unspecified) | 18.3%
Oc1c(C(Nc2ccccn2)c2ccc(OC(F)F)cc2)ccc2cccnc12 (stereo unspecified) | 97% (active)
COc1ccccc1-n1c(C)nc2cc(C(=O)NCc3cccnc3)ccc21 | 0%
COc1cc(OC)c(N2C=C(C#N)S(=O)(=O)c3ccc(F)cc32)cc1Cl | -0.3%
